The values that follow come from PubChem BioAssay (NCI).

Molecules are shown by their SMILES. This is part of a sample that, as a whole, favours compounds with a hit. Of some 83,000 tested, about 20% had one in any assay.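 Assay: single dose, 48 h. Readout: percent growth (0 = no net growth; negative = cell death). Active: <10.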 Unmarked numbers belong to inactive results. Calls of active or inactive are those of the source.

The test relates to HL-60(TB) leukemia. As to the kind of experiment: NCI-60 one-dose screen, 48 h (100 = growth as untreated, 0 = no growth, -100 = all killed). Particulars: 10 µM unless noted.
Turning to `CC(C)CSc1nc(NN)c(C#N)c(-c2ccccc2)n1`, the growth was 106%.
Take `Cc1cc2c(c(C)c1Cl)C(=O)/C(=C/c1ccco1)O2`: the growth is 97.5%.
Consider `CCCCN(Cc1ccc(C(=O)NO)cc1)C(=O)Nc1ccc(OCCCCCCCCCn2cc(CCCCC(=O)N[C@H](C(=O)N3C[C@H](O)C[C@H]3C(=O)NCc3ccc(-c4scnc4C)cc3)C(C)(C)C)nn2)cc1`, for which the growth was 21.6%.
Regarding `Clc1ccc(Nc2ccnc(N3CCN(c4ccnc5cc(Cl)ccc45)CC3)n2)cc1`, the growth was 72.1%.
To `Cc1cc2c(cc1C)N(C(=O)CCl)CC(=O)N2` belongs 8.25% (active); to `CSc1nc(Nc2cccc(NC(=O)CCl)c2)c(C#N)c(-c2cccc([N+](=O)[O-])c2)n1`, 30.3%.
To `C=C(C)[C@@H]1CC[C@]2(C(=O)N3CCN(CC)CC3)CC[C@]3(C)[C@H](CC[C@@H]4[C@@](C)(CCC(=O)N5CCN(CC)CC5)[C@H](C(=C)C)CC[C@]43C)[C@@H]12` belongs 30.4%; to `O=C(O)COc1ccc(OCC(=O)O)cc1`, -1.78% (active); to `CCCCCCCOc1cccc(/C=C2/C(=O)N=C3SCCCN32)c1`, 95.2%.
To `COc1cc2c(c(OC)c1OC)CCC(c1cccc(C(=O)Nc3ccccc3Br)c1)O2` (stereo not given) belongs 79.3%; to `CC1(C)CC(=O)c2c(nc3ccc(Cl)cc3c2-c2ccccc2)C1`, 82.3%.
With `ClC(Cl)c1nc(-c2ccccc2)n2nc(-c3ccccc3)cc2n1`, the growth was -7.03% (active).
Consider `N=C(N)c1ccc(-c2ccc(-c3ccccc3)s2)cc1F`, for which the growth is -73.1% (active).
The value for `O=C(Cc1nc2ccc([N+](=O)[O-])cc2nc1CC(=O)c1ccccc1)c1ccccc1` was 31.5%; that for `C/C(=C(/c1ccc(Cl)cc1)c1ccc(OCCN2CCCC2)cc1)c1ccccc1` was 70.4%; that for `CCCCCCCCCCCCCCCCN=C(CC(=O)O)C(=O)O` was 72.6%.
The value for `CC(C)[N+]1(C)C2CC[C@@H]1CC(OC(=O)C(CO)c1ccccc1)C2` (stereo not given in full) was 107%; that for `O=C1/C(=C/c2cccs2)CCC/C1=C\c1cccs1` was 93.8%; that for `CNC(=O)c1cc(Oc2ccc(NC(=O)c3nc(S(C)(=O)=O)sc3-c3ccc(F)cc3)cc2)ccn1` was 27.2%.
The value for `Cc1ccc(-c2nc(SCC(=O)c3ccc(C#N)cc3)[nH]c(=O)c2C#N)cc1` was 94.2%; that for `COc1ccc(-c2cc(-c3cc(OC)ccc3O)[nH]c(=O)c2C#N)cc1` was 16.9%; that for `O=c1[nH]nc(-c2ccccc2)c2c(-c3ccccc3)onc12` was -34% (active).
For the molecule `COc1cc(C)cc(-c2c(-c3cc(N4CC(O)C4)nc(-c4cccnc4)n3)cnn2C)c1`, the growth is 105%.
The value for `O=S(=O)(Nc1ccc(-n2cnc3cc(-c4ccc(O)cc4)ccc32)cc1)c1ccccc1` was 79%; that for `N#Cc1ccc(-n2nnc3ccccc32)cc1C#N` was 108%.
